Compounds without any hit were thinned out: in the full panel of roughly 83,000, 20% have a hit.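 The test compound was applied at a single concentration to cells in 96-well plates for 48 hours, and percent growth was recorded.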 Calls of active or inactive are those of the source. How the source made its calls: active means growth percent below 10; inactive means the rest.
Legend:
Experiment in all cases: NCI-60 one-dose screen, 48 h (100 = growth as untreated, 0 = no growth, -100 = all killed)
Settings in all cases: 10 µM unless noted
NCI-H23 lung = system: NCI-H23 lung
NCI-H226 lung = system: NCI-H226 lung
NCI-H322M lung = system: NCI-H322M lung
HOP-62 NSCLC = system: HOP-62 NSCLC
NCI-H460 lung = system: NCI-H460 lung
NCI-H522 lung = system: NCI-H522 lung
A549/ATCC NSCLC = system: A549/ATCC NSCLC
786-0 renal = system: 786-0 renal
COLO 205 colon = system: COLO 205 colon
DU-145 prostate = system: DU-145 prostate

Measured: growth

O=C1c2ccccc2-c2c1nc1ccccc1[n+]2[O-]
inactive: NCI-H23 lung 102% | NCI-H226 lung 106% | NCI-H322M lung 97% | HOP-62 NSCLC 102% | NCI-H460 lung 102% | NCI-H522 lung 93.1% | A549/ATCC NSCLC 108% | 786-0 renal 103% | COLO 205 colon 111% | DU-145 prostate 108%

COc1ccc2c(c1)[nH]c(=O)c1c3cc(OC)c(OC)cc3cn21
inactive: NCI-H23 lung 42.5% | NCI-H226 lung 44.6% | NCI-H322M lung 20.7% | HOP-62 NSCLC 47.4% | 786-0 renal 32.1%
active: NCI-H460 lung 6.39% | NCI-H522 lung -2.16% | A549/ATCC NSCLC -22.1% | COLO 205 colon -34.8% | DU-145 prostate -87.2%

Clc1ccc2nc(Cl)c3ccccc3c2c1
active: NCI-H460 lung -1.38%
inactive: NCI-H23 lung 84.6% | NCI-H226 lung 71.7% | NCI-H322M lung 37.6% | HOP-62 NSCLC 58.3% | NCI-H522 lung 75.7% | A549/ATCC NSCLC 28.7% | 786-0 renal 46.8% | COLO 205 colon 78.3% | DU-145 prostate 62.9%

O=C(C(Br)Br)C(Br)C(Br)c1ccccc1 (stereo not given)
inactive: NCI-H23 lung 90.1% | NCI-H226 lung 95% | NCI-H322M lung 109% | HOP-62 NSCLC 109% | NCI-H460 lung 104% | A549/ATCC NSCLC 98.5% | 786-0 renal 107% | DU-145 prostate 87.4%
active: NCI-H522 lung -33.3% | COLO 205 colon 4.54%

Cc1cc(CC(=O)O)n(C)c1C(=O)c1ccc(Cl)cc1
inactive: NCI-H23 lung 96.3% | NCI-H226 lung 95.2% | NCI-H322M lung 120% | HOP-62 NSCLC 117% | NCI-H460 lung 115% | NCI-H522 lung 101% | A549/ATCC NSCLC 108% | 786-0 renal 103% | COLO 205 colon 114% | DU-145 prostate 125%

CC(C)c1ccc(C(=O)Nc2sc3c(CN(C)C)c(O)ccc3c2C(N)=O)cc1
inactive: NCI-H23 lung 49.1% | NCI-H226 lung 86.9% | NCI-H322M lung 65.5% | HOP-62 NSCLC 64.4% | NCI-H460 lung 72% | NCI-H522 lung 43.7% | A549/ATCC NSCLC 33% | 786-0 renal 49.6% | COLO 205 colon 47.1% | DU-145 prostate 51.9%

COc1cc(/C=C/C(=O)c2c(-c3ccc(Cl)cc3)nc3sc(C)nn23)cc(OC)c1OC
active: NCI-H522 lung -20.1%
inactive: NCI-H23 lung 84.3% | NCI-H226 lung 68.3% | NCI-H322M lung 87.5% | HOP-62 NSCLC 98.8% | NCI-H460 lung 97.2% | A549/ATCC NSCLC 83.8% | 786-0 renal 81.4% | COLO 205 colon 100% | DU-145 prostate 90.2%

CC(=O)Oc1c(C)c(OC(C)=O)c2c(c1C(C)=O)OC1CC(=O)C(C(C)=O)=C(O)C21C (stereo not given)
inactive: NCI-H23 lung 90.9% | NCI-H226 lung 104% | NCI-H322M lung 105% | HOP-62 NSCLC 89.2% | NCI-H460 lung 94.9% | NCI-H522 lung 91.1% | A549/ATCC NSCLC 99% | 786-0 renal 94.8% | COLO 205 colon 118% | DU-145 prostate 112%

CCCCCCCC/C=C\CCCCCCCCOc1ccccc1CC(=O)NCC[N+]1(C)CCCC1
inactive: NCI-H23 lung 78.1% | NCI-H226 lung 92.6% | NCI-H322M lung 103% | HOP-62 NSCLC 80.6% | NCI-H460 lung 52.2% | NCI-H522 lung 46.9% | A549/ATCC NSCLC 75% | 786-0 renal 80.8% | COLO 205 colon 43.1% | DU-145 prostate 90.8%

O=C1/C(=C/c2ccc([N+](=O)[O-])o2)Oc2ccc(Cl)cc21
active: NCI-H226 lung -7.54% | NCI-H522 lung -84.4% | 786-0 renal -53.7% | COLO 205 colon -57.8%
inactive: NCI-H23 lung 21.3% | NCI-H322M lung 79% | HOP-62 NSCLC 74.5% | NCI-H460 lung 75.4% | A549/ATCC NSCLC 92.4% | DU-145 prostate 35.7%

O=C(CCc1nnc(Cn2ccnc2)o1)c1nc2ccccc2[nH]1
inactive: NCI-H23 lung 102% | NCI-H226 lung 115% | NCI-H322M lung 92.9% | HOP-62 NSCLC 102% | NCI-H460 lung 116% | NCI-H522 lung 98.4% | A549/ATCC NSCLC 103% | 786-0 renal 105% | COLO 205 colon 119% | DU-145 prostate 108%

Cc1nn(-c2ccc(Cl)cc2)c2nc3c(nc12)C(=O)c1ccccc1-3
inactive: NCI-H23 lung 61.7% | NCI-H226 lung 32.5% | NCI-H322M lung 63.1% | HOP-62 NSCLC 51.7% | NCI-H460 lung 12.6% | NCI-H522 lung 60.7% | A549/ATCC NSCLC 55.8% | 786-0 renal 56.8% | COLO 205 colon 95.2% | DU-145 prostate 77.8%

Cc1ccc2c(c1)O/C(=C\c1ccc([N+](=O)[O-])o1)C2=O
active: NCI-H522 lung -66% | 786-0 renal 5.37% | COLO 205 colon -41.8% | DU-145 prostate -1.53%
inactive: NCI-H23 lung 56.2% | NCI-H226 lung 78.9% | NCI-H322M lung 68.6% | HOP-62 NSCLC 69.6% | NCI-H460 lung 25.4% | A549/ATCC NSCLC 55.4%

COc1cc(/C=C2\CCC/C(=C\c3ccc(OCC4CO4)c(OC)c3)C2=O)ccc1OCC1CO1 (stereo not given)
inactive: NCI-H23 lung 57.8% | NCI-H226 lung 86.2% | NCI-H322M lung 85.1% | HOP-62 NSCLC 28.9% | NCI-H522 lung 24.3% | A549/ATCC NSCLC 21.3% | 786-0 renal 65.2% | COLO 205 colon 33.8%
active: NCI-H460 lung 8.96% | DU-145 prostate 7.14%

Fc1ccc(-c2nc(Nc3ccc(-c4nc5ccccc5[nH]4)cc3)nc(N3CCOCC3)n2)cc1
active: NCI-H23 lung -83.4% | NCI-H226 lung -64.5% | NCI-H322M lung -92.8% | HOP-62 NSCLC -73.9% | NCI-H460 lung -80.3% | NCI-H522 lung -73.9% | A549/ATCC NSCLC -75.2% | 786-0 renal -94.5% | COLO 205 colon -68.4% | DU-145 prostate -94%

O=C1/C(=C/c2ccc([N+](=O)[O-])o2)Oc2ccc(Br)cc21
active: NCI-H522 lung -66.1% | COLO 205 colon 8.53%
inactive: NCI-H23 lung 74.1% | NCI-H226 lung 98% | NCI-H322M lung 75.6% | HOP-62 NSCLC 94.3% | NCI-H460 lung 107% | A549/ATCC NSCLC 107% | 786-0 renal 28.3% | DU-145 prostate 72.1%

CSc1nc2c(c(=O)[nH]1)C(c1ccc(Cl)cc1)C1=C(N2)/C(=C/c2ccc(Cl)cc2)CNC1 (stereo not given)
inactive: NCI-H23 lung 69% | NCI-H226 lung 78.9% | NCI-H322M lung 64.1% | NCI-H460 lung 37.3% | NCI-H522 lung 79.3% | A549/ATCC NSCLC 32.2% | 786-0 renal 88.4% | COLO 205 colon 29.2% | DU-145 prostate 39.3%
active: HOP-62 NSCLC -2.54%

N#CCCN(CCO)c1ccccc1
inactive: NCI-H23 lung 104% | NCI-H226 lung 94.6% | NCI-H322M lung 93.7% | HOP-62 NSCLC 95% | NCI-H460 lung 105% | NCI-H522 lung 80.6% | A549/ATCC NSCLC 98.9% | 786-0 renal 96.2% | COLO 205 colon 104% | DU-145 prostate 116%

COC(=O)[C@]1(CCSC)N[C@H](c2cn(-c3ccccc3)nc2C)[C@@H]2C(=O)N(c3ccc(C)cc3)C(=O)[C@@H]21
inactive: NCI-H23 lung 100% | NCI-H226 lung 129% | NCI-H322M lung 104% | HOP-62 NSCLC 99.5% | NCI-H460 lung 104% | NCI-H522 lung 89.6% | A549/ATCC NSCLC 90.5% | 786-0 renal 97.1% | COLO 205 colon 113% | DU-145 prostate 103%

O=C1C(=O)c2ccc(Br)cc2-c2cc(Br)ccc21
active: NCI-H522 lung 0.737%
inactive: NCI-H23 lung 42% | NCI-H226 lung 88.6% | NCI-H322M lung 91.2% | HOP-62 NSCLC 76.3% | NCI-H460 lung 78.8% | A549/ATCC NSCLC 89.7% | 786-0 renal 50.9% | COLO 205 colon 119% | DU-145 prostate 68.4%

O=C(Nc1ccc(C2=NCCCN2)cc1)Nc1ccc(C2=NCCCN2)cc1
inactive: NCI-H23 lung 67.4% | NCI-H226 lung 75% | NCI-H322M lung 94.5% | HOP-62 NSCLC 101% | NCI-H460 lung 88.8% | NCI-H522 lung 80.1% | A549/ATCC NSCLC 99.9% | 786-0 renal 84.3% | COLO 205 colon 128% | DU-145 prostate 103%

O=C(CCc1nnc(SCc2ccccc2)s1)c1nc2ccccc2[nH]1
inactive: NCI-H23 lung 96.4% | NCI-H226 lung 102% | NCI-H322M lung 92.9% | HOP-62 NSCLC 105% | NCI-H460 lung 105% | NCI-H522 lung 84.4% | A549/ATCC NSCLC 86.3% | 786-0 renal 91.2% | COLO 205 colon 117% | DU-145 prostate 107%

CC1SC(c2c(Cl)cccc2Cl)N(NC(=O)c2[nH]c3ccc(F)cc3c2-c2ccccc2)C1=O (stereo not given)
active: NCI-H322M lung 4.84% | HOP-62 NSCLC -44.6% | NCI-H460 lung 8.08% | A549/ATCC NSCLC -1.11%
inactive: NCI-H23 lung 48% | NCI-H226 lung 58.5% | NCI-H522 lung 69% | 786-0 renal 33.8% | COLO 205 colon 35.1% | DU-145 prostate 24.1%

CC/C=C\C=C/C(=O)N/C=C/CC1Cc2cccc(O)c2C(=O)O1 (stereo not given)
inactive: NCI-H23 lung 77.1% | NCI-H226 lung 110% | NCI-H322M lung 119% | HOP-62 NSCLC 65.5% | NCI-H460 lung 130% | NCI-H522 lung 55.2% | A549/ATCC NSCLC 84.8% | 786-0 renal 81.5% | COLO 205 colon 94.2% | DU-145 prostate 76.4%

O=C1/C(=C/c2ccc([N+](=O)[O-])s2)Oc2ccc(Br)cc21
active: NCI-H23 lung -48.3% | NCI-H226 lung -57% | NCI-H322M lung -29.7% | HOP-62 NSCLC -49.8% | NCI-H460 lung -51.9% | NCI-H522 lung -77.7% | A549/ATCC NSCLC -39.6% | 786-0 renal -13.4% | COLO 205 colon -80% | DU-145 prostate -72.1%

O=[N+]([O-])c1cnc(Sc2ccncn2)c([N+](=O)[O-])c1
inactive: NCI-H23 lung 103% | NCI-H226 lung 99.6% | NCI-H322M lung 108% | HOP-62 NSCLC 99.3% | NCI-H460 lung 100% | A549/ATCC NSCLC 97.6% | 786-0 renal 106% | DU-145 prostate 109%
active: NCI-H522 lung -83.1% | COLO 205 colon -11.8%
